Most compounds without a hit are left out; they make up all but 2.7% or so of the library.
PREPL inh: inhibits the human prolyl oligopeptidase-like enzyme | Q4J6C6 | inhibition, % at 5.96 µM | AID 2751 | recombinant PREPL, fluorescence polarization activity-based probe | 0.68% of 320,000 active; in the data active = inhibition above about 43%;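 also: 0% = enzyme with DMSO and 100% = wells lacking enzyme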
ANO1 block: blocks the mouse calcium-activated chloride channel TMEM16A; Q8BHY3; HEK293 TMEM16A/YFP iodide influx fluorescence, ionomycin; normalized B-score (activity score, 25-100; higher = stronger inhibition) at 10 µM; 1.2% of 310,000 active;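 active = ratio plate-corrected score three or more library SD toward inhibition, starting fluorescence score within five deviations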;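 also: score derived from kinetic fluorescence span divided by baseline fluorescence per well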
ANO1 activ: activates or potentiates the mouse TMEM16A chloride channel; Q8BHY3; HEK293 TMEM16A/YFP-H148Q/I152L, iodide quench fluorescence; stronger effect = lower value; B-score at 10 µM; 0.3% of 340,000 active; AID 623877;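 active = fluorescence-ratio B-score plate-corrected deviation score at least 3 library SD below zero, with starting fluorescence score within 5 deviations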;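 also: channel opened by trigger with iodide after compound preincubation; score built on the fluorescence ratio of max minus min over baseline; more negative score means more quench and so TMEM16A activation or potentiation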
PP5 primary: blocks human protein phosphatase 5 activity; P53041; inhibition, % at 6.7 µM; purified PP5c, OMFP substrate fluorescence; 0.18% of 320,000 active;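 active = inhibition above the campaign's mean inhibition across all tested compounds plus 3 SD, cut at about 9.5% in these data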;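 also: 0% = DMSO only and 100% = 100 µM cantharidin control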
PP1 counter: blocks human PP1-alpha phosphatase, a PP5 counter-screen; purified PP1alpha, OMFP fluorescence; inhibition, % at 6.7 µM; 0.9% of 320,000 active;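 active = inhibition above the mean inhibition of all tested compounds plus 3 SD, computed separately for each screening campaign, cut at about 15% in these data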
FID counter: counter-screen for HCV NS3 helicase inhibitors: DNA intercalator displacement; DNA fluorescent intercalator displacement, fluorescence; inhibition, % at 7.9 µM; 0.17% of 290,000 active; AID 1845; in the data active = inhibition above about 37%;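 also: 0% = vehicle and 100% = reference compound; higher means more ethidium bromide displaced from hairpin DNA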
PP1 inh confirm: confirmation of human PP1 phosphatase inhibitors; shares compounds with PP1 counter; purified PP1alpha, OMFP substrate fluorescence; inhibition, % at 6.7 µM; 52% of 1,900 active; AID 2358;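 active = mean PP1 inhibition above a set limit taken from the earlier primary screen, cut at about 15% in these data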
PP5 counter: PP5 phosphatase inhibition, counter-screen for PP1 inhibitors; shares compounds with PP1 counter; purified PP5c, OMFP fluorescence; inhibition, % at 6.7 µM; 4% of 1,900 active;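 active = mean PP5 inhibition over triplicate wells above about 9.5% taken from the earlier PP1 screen, limit read from the data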
Active calls of the source: *; i = inactive; / = not tested or not shown.

SMILES	PREPL inh	ANO1 block	ANO1 activ	PP5 primary	PP1 counter	FID counter	PP1 inh confirm	PP5 counter
CC(C)(O)c1ccccc1CC[C@@H](SCC1(CC(=O)O)CC1)c1cccc(/C=C/c2ccc3ccc(Cl)cc3n2)c1	-17	i	i	1	35*	/	43*	-2
CCc1ccc2nc(N3C(=O)C(O)=C(C(=O)c4ccco4)C3c3cccs3)sc2c1 (stereo not drawn)	34	i	i	4	29*	-10	24*	1
O=C(CCNC(=O)c1ccc(Br)cc1)NCc1cccnc1	3	i	i	1	-6	/	/	/
Brc1ccc(C2=Nn3c(nnc3-c3n[nH]c4c3CCC4)SC2)cc1	-10	i	i	4	22*	-18	2	-2
COc1cnc(-c2ccccn2)nc1Oc1ccccc1	14	i	i	0	23*	0	17*	-3
Fc1ccccc1-c1ccc(/C=N/Nc2nc3ccccc3[nH]2)o1	41	i	i	4	18*	-6	18*	1
CSCc1cc(N(C)C)nc(SCc2ccc(Cl)c(Cl)c2)n1	23	i	i	1	22*	-14	10	-2
C#CCOCCOCCOCCNc1nc(N2CCN(C(=O)CCCCCCCCCCNC(=O)[C@@H](CCSC)n3cc(CCO)nn3)CC2)nc(N2CCN(C(=O)CCCCCCCCCCNC(=O)[C@H](CCC(=O)O)n3cc(CCCCCN)nn3)CC2)n1	3	i	i	3	18*	/	37*	4
COc1cc(/C=C2/SC(=S)N(C)C2=O)ccc1OC(=O)c1ccco1	9	i	i	6	-2	4	/	/
Nc1ccc2c(c1)C/C(=C/c1ccco1)C2=O	29	i	i	0	51*	-14	9	3
CC(C)N1C(=O)c2ccccc2C1C(=O)NC1CCCCCC1 (stereo not drawn)	-7	i	i	4	-4	4	/	/
COc1ccc(OC)c(C(O)c2nc3ccccc3n2C(C)C)c1 (stereo not drawn)	3	i	i	0	-2	-10	/	/
CCN1CCN(C(=O)/C(=C/c2ccco2)NC(=O)c2ccccc2)CC1	9	i	i	1	-1	-13	/	/
CCOCCCNCc1cc(Cl)cc(Cl)c1OCC	-15	i	i	0	-4	9	/	/
CCOc1ccccc1NC(=O)COC(=O)C1CCC(=O)N1 (stereo not drawn)	11	/	i	/	/	/	/	/
Cc1sc(NC(=O)C2C3CCC(O3)C2C(=O)O)nc1-c1ccc(CC(C)C)cc1 (stereo not drawn)	9	i	i	79*	78*	11	35*	38*
Oc1c(CN2CCc3ccccc3C2)cc(Cl)c2cccnc12	40	i	i	2	31*	-5	40*	0
CCOC(=O)c1csc(N/N=C2\CCc3ccccc32)n1	16	i	i	3	19*	-16	17*	-1
O=C(Nc1nc(-c2ccc(S(=O)(=O)N3CCCCCC3)cc2)cs1)c1ccccc1	-4	i	i	3	12	-4	/	/
CC1CCN(S(=O)(=O)c2ccc(NC(=O)c3ccncc3)cc2)CC1	5	i	i	0	-3	-26	/	/
Cc1cnc(CNC(=O)CC2C(=O)NCCN2Cc2cccc(F)c2F)cn1 (stereo not drawn)	17	i	i	-2	-4	-17	/	/
COc1cc(CNCc2ccccn2)ccc1OCc1ccc(Cl)cc1Cl	39	i	i	2	10	28	/	/
COc1ccc(NC(=O)c2cc(-c3ccncc3)nc3ccc(Br)cc23)cc1OC	17	100*	i	1	18*	-38	24*	0
C#CCOCCOCCOCCNc1nc(N2CCN(C(=O)C([C@@H](C)CC)n3cc(C(N)CC(C)C)nn3)CC2)nc(N2CCN(C(=O)[C@H](CCC(=O)O)n3cc(C(N)Cc4ccc(O)cc4)nn3)CC2)n1 (stereo partly drawn)	2	i	i	1	4	16	/	/
Cc1ccc2oc(C(=O)N3CCC(O)(c4cccc(C(F)(F)F)c4)CC3)c(C)c2c1	1	i	i	7	6	-21	/	/
SMILES	PREPL inh	ANO1 block	ANO1 activ	PP5 primary	PP1 counter	FID counter	PP1 inh confirm	PP5 counter
COc1ccc(O)c(/C=N/Nc2nc(C)cc(-c3ccccc3)n2)c1	21	i	i	2	1	/	/	/
CCOC(=O)c1cc(NC(=O)C2C3C=CC(O3)C2C(=O)O)cc(C(=O)OCC)c1 (stereo not drawn)	4	i	i	23*	17*	-6	0	1
CCOc1ccc(N2C(=O)CC(NCc3ccc(S(N)(=O)=O)cc3)C2=O)cc1 (stereo not drawn)	-7	i	i	-1	-3	-3	/	/
COC(=O)c1scc(S(=O)(=O)C(C)C)c1N/N=C(\C#N)C(=O)c1ccc(Cl)cc1	11	i	i	5	1	-26	/	/
CC(=O)c1sc2c(c1OC(=O)c1ccc(Cl)cc1Cl)c(=O)n(-c1ccccc1)c(=S)n2-c1ccccc1	-9	i	i	-1	38*	-29	10	-2
c1ccc(-c2c(-c3ccccc3)n(Cc3ccco3)c3ncnc(NCCCn4ccnc4)c23)cc1	26	100*	i	4	24*	10	15	3
CCN(CC)S(=O)(=O)c1cccc(-c2nnc(SCCCC(=O)c3ccccc3)o2)c1	5	i	i	-1	4	-27	/	/
O=C(O)CSc1cc(C(=O)c2ccccc2O)cn2c(=O)c3c(-c4ccccc4)csc3nc12	20	i	i	1	20*	9	16*	-5
COC(=O)C1=C(C)N=C2SCCC(=O)N2C1c1ccc(C(=O)OC)cc1 (stereo not drawn)	21	i	i	-1	-1	-8	/	/
O=C(O)C1C2CCC(O2)C1C(=O)Nc1cccc(F)c1 (stereo not drawn)	-1	i	/	52*	55*	3	10	17*
Cc1ccccc1Cc1c(C)nc2c(C(=O)N3CCN(Cc4ccc5c(c4)OCO5)CC3)cnn2c1C	14	i	i	1	-2	-10	/	/
O=C1CC2CCCN2C=C1I (stereo not drawn)	5	/	i	/	/	/	/	/
Cc1ccc(NC(=O)Cn2nc(C(=O)Nc3ccc(C)cc3)ccc2=O)cc1	-9	i	i	1	21*	-30	22*	-3
Nc1c(N(CCCO)C(=O)CCCN2C(=O)c3cccc4cccc(c34)C2=O)c(=O)[nH]c(=O)n1Cc1ccccc1	/	/	i	/	/	/	/	/
Cc1cc(Cl)ccc1Oc1ccccc1C(=O)CC#N	8	i	i	1	20*	-8	0	-8
C#CCOCCOCCOCCNc1nc(N2CCN(C(=O)CCCCCCCCCCNC(=O)[C@@H](CCC(=O)O)n3cc(CCCCCN)nn3)CC2)nc(N2CCN(C(=O)CCCCCCCCCCNC(=O)[C@H](CCCCN)n3cc(C[C@@H](C)CC)nn3)CC2)n1	31	100*	-5.7*	1	18*	/	11	2

Bioassay records from PubChem.
